High-throughput results deposited in PubChem by SRMLSC.
Autofluor 339: intrinsic fluorescence of library compounds, ex339/em460 – biochemical, MLSMR library, data from DPM-DC assay, artefact control, profiling panel | fluorescence fold increase at 10 µM | AID 709 | 65,000 compounds, 5.5% hits | compound autofluorescence, ex339/em460 nm, NADH buffer; stronger effect = higher value; 1 = no-compound wells, NADH background;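 active means at 10 µM, mean starting fluorescence two-fold or more over control wells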;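 further: signal is the first read of a kinetic run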
A340 absorber: absorbance at 340 nm | compound absorbance at 340 nm, fold over control | fold change at 10 µM | 65,000 tested, under 10 active | AID 708;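 active means at 10 µM dose, initial 340 nm absorbance at least 2 fold that of control wells; inactive means change under 2 fold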;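 further: initial absorbance extrapolated from kinetic A340 decline of NADH oxidation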
NADH coupling: inhibition of NAD/NADH coupling enzymes, library profiling | coupled PK/LDH NADH assays, four targets | IC50, µM (titrated, usually from 10 µM), for the others: at the highest dose inhibition | AID 774 | 65,000 compounds, 0.02% hits;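 active means single-dose screening hits from any of four coupled enzyme assays that gave an IC50 when retested across doses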;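 further: the DPM-DC format reads NADH fluorescence rather than 340 nm absorbance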
Spn MK inh: blocks S. pneumoniae mevalonate kinase. 65,000 compounds, 0.48% hits. inhibition, % at 10 µM. AID 555. purified MK, PK/LDH-coupled NADH absorbance 340 nm;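 active means ranked among the strongest by inhibition in the single 10 µM screen, a fixed top-ranked set picked for dose follow-up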
Spn DPM-DC inh: S. pneumoniae DPM-DC inhibition. purified DPM-DC, PK/LDH coupled NADH fluorescence. calls only at 10 µM. 65,000 compounds, 0.49% hits;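 active means the 320 compounds with the highest percent inhibition in the single-dose primary screen, excluding strongly autofluorescent ones, cut at about 32% in these data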;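 further: kinetic rate of NADH fluorescence loss reporting ADP formed by the decarboxylase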
Spn PMK inh: inhibitors of Streptococcus pneumoniae phosphomevalonate kinase; 65,000 compounds, 0.49% hits; inhibition, % at 10 µM; purified PMK, PK/LDH-coupled NADH absorbance 340 nm;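 active means top-ranked compounds by inhibition in the single 10 µM screen, taking a fixed number of the strongest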;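 further: 0% = full reaction with DMSO carrier and 100% = background rate without enzyme reaction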
* = called active by the depositor; i = inactive; x = no result shown; + = active, no number. In the library only some 6.5% were active in any assay of this set; here they are far more common.

SMILES | Autofluor 339 | A340 absorber | NADH coupling | Spn MK inh | Spn DPM-DC inh | Spn PMK inh
O=C(c1ccccc1)c1coc2ccc(O)c(CN3CCOCC3)c12 | 1 | 0.99 | 5% | 8 | i | 13
COc1ccc2oc(-c3ccccc3)c(C(=O)N3CCOCC3)c2c1 | 2.1* | 1 | 8% | 6 | x | 9
Cc1ccc(-c2c(C#N)c(N)nc3c2CCCCC3)o1 | 2* | 1.1 | 8% | 5 | i | 5
CCCCOc1ccc(C(=O)OC(C)CN(C)C)cc1 (stereo not drawn) | 5* | 1 | 7% | 5 | x | 8
Cc1oc2ncnc(N)c2c1C | 1.2 | 0.98 | 7% | 11 | i | 10
Cc1oc2c(CN3CCOCC3)c(O)ccc2c(=O)c1-c1ccccc1 | 3.9* | 1.1 | 7% | 4 | x | 9
C=CCNC(=O)C1CC(=O)N(c2ccc(OCC(=O)Nc3ccccc3)cc2)C1 (stereo not drawn) | 1 | 1 | 7% | 1 | i | 10
CC(=O)Nc1ccc(S(=O)(=O)N2CCN(c3cc(C)nc4ccccc34)CC2)cc1 | 1 | 1 | 3% | 5 | i | 18
CNC(=O)c1ccsc1NC(=O)c1ccc(Cl)s1 | 1.1 | 1.1 | 5% | 6 | i | 0
COc1cccc(CC(=O)Nc2nccs2)c1 | 1.1 | 0.99 | 4% | 0 | i | 12
COCCN1Cc2cccc(C(=O)Nc3ccc(S(=O)(=O)N4CCCCCC4)cc3)c2C1=O | 1.4 | 0.99 | 11% | 9 | i | 22
Cc1cc2nc(-c3ccc(SCC(=O)N4CCOCC4)nc3)[nH]c2cc1C | 2.2* | 1.1 | 5% | 7 | x | 3
Cc1nn2c(N3CCN(c4ccccn4)CC3)cc(C(C)C)nc2c1-c1ccccc1 | 3.1* | 1 | 9% | 5 | i | 4
Cc1ccc2c(c1)N(CC(=O)NCCc1c[nH]c3ccccc13)C(=O)CO2 | 1.1 | 0.99 | 3% | 0 | i | 10
NC(=O)c1ccsc1NC(=O)COC(=O)c1ccccc1NCc1ccco1 | 2.1* | 1.1 | 0% | 0 | x | 0
Cc1oc2c(CN3CCCC3)c(O)ccc2c(=O)c1-c1ccccc1 | 3* | 1.1 | 6% | 9 | x | 17
CCc1cc(=O)oc2c(C)c(O)c(CN(C)C)cc12 | 3.9* | 1.1 | 6% | 11 | x | 0
COc1ccc(C(=O)Nc2ccccc2C(=O)NC(C(=O)NCc2ccco2)C(C)C)cc1 (stereo not drawn) | 1.7 | 1 | 16% | 10 | i | 28*
O=C(Nc1ccc2nn(-c3ccccc3)nc2c1)c1ccc2c(c1)OCCO2 | 2.2* | 1.1 | 5% | 9 | x | 0
Cc1cc(=O)n2nc(N3CCCC3C(=O)NCCCN3CCCCC3)sc2n1 (stereo not drawn) | 1.1 | 1 | 6% | 0 | i | 18
Cc1c(C(=O)NC2CC2)oc2ccc(S(=O)(=O)N3CCCCCC3)cc12 | 1 | 1 | 5% | 1 | + | 12
COc1ccc(-c2cc(-c3cccs3)c(C#N)c(SCC(=O)NCc3ccco3)n2)cc1 | 2.5* | 1 | 10% | 8 | i | 4
CCOc1cccc2cc(-c3nnc(NCc4ccco4)s3)c(=O)oc12 | 2.2* | 1 | 1% | 0 | i | 2
CCOC(=O)/C=C/S(=O)(=O)c1ccc(NC(C)=O)cc1 | 1.1 | 1 | 4% | 2 | i | 9
Brc1ccc(OCCOCCN2CCOCC2)cc1 | 1.1 | 1 | 4% | 2 | i | 9
SMILES | Autofluor 339 | A340 absorber | NADH coupling | Spn MK inh | Spn DPM-DC inh | Spn PMK inh
c1nc(NCC2CCCO2)c2[nH]cnc2n1 (stereo not drawn) | 1.1 | 0.99 | 6% | 6 | i | 13
Cc1ccc(NC(=O)CS(=O)(=O)c2c[nH]c3ccccc23)c(C)c1 | 1.1 | 1 | 3% | 6 | i | 2
COCc1cc(=O)[nH]c(Nc2nc(C)c3ccc(C)cc3n2)n1 | 1 | 1 | 10% | 0 | i | 28*
COC(=O)c1cc(NCc2cccs2)ccc1N1CCOCC1 | 1.4 | 1 | 10% | 14 | i | 12
O=C(Nc1ccccc1C(=O)NCC1CCCO1)c1ccco1 (stereo not drawn) | 1 | 1 | 2% | 7 | i | 5
O=C(Nc1ccc2nc(-c3cccs3)c(-c3cccs3)nc2c1)N1CCOCC1 | 2.5* | 1.1 | 19% | 5 | + | 9
Cc1cc(C)n(-c2nc(NCc3cccnc3)c3c4c(sc3n2)COC(C)(C)C4)n1 | 3.7* | 1.1 | 5% | 2 | x | 7
Cc1ccccc1Cc1c(C)nc2c(C(=O)NCc3ccco3)cnn2c1C | 3.3* | 1.1 | 7% | 0 | i | 12
CCC(C)N1CC23C=CC(O2)C(C(=O)OCc2ccccc2)C3C1=O (stereo not drawn) | 1.1 | 0.97 | 3% | 3 | i | 5
CCOC(=O)c1ccc(NC(=O)CSc2nc(C)cc(=O)[nH]2)cc1 | 1.1 | 0.99 | 16% | 14 | i | 26*
CCc1nc2ccccc2n1Cc1ccc(OC)c(OC)c1 | 1.1 | 1 | 1% | 2 | i | 2
Cn1nc(C(=O)NCC2CCCO2)c2ccccc2c1=O (stereo not drawn) | 1.1 | 1 | 7% | 8 | i | 12
CCOC(=O)c1[nH]c2cc3c(cc2c1NC(=O)CN1CCC(C)CC1)OCO3 | 2.3* | 1.1 | 5% | 9 | x | 0
CCN(CC)CCOC(=O)c1ccc(N=CC2=C(O)CC(C)(C)CC2=O)cc1 | 1 | 1.2 | 17% | 3 | + | 6
COc1cccc(N2C(=O)C3C(C2=O)C2C=CC3C23CC3)c1 (stereo not drawn) | 1 | 1 | 5% | 0 | i | 15
O=C(Cn1cnc2c(nnn2-c2ccc(F)cc2)c1=O)N1CCCC1 | 1.1 | 0.97 | 6% | 7 | i | 11
O=C(Nc1ccncc1)c1cc2ccccc2oc1=O | 1.1 | 1.1 | 4% | 9 | i | 4
CS(=O)(=O)c1sc2nc(-c3cccs3)cc(-c3ccccc3)c2c1N | 3.8* | 1 | 2% | 0 | i | 7
CCn1c(/C=N/n2cnnc2)nc2ccccc21 | 2.1* | 1.2 | 8% | 3 | x | 12
N#Cc1c(C(F)(F)F)cc(-c2ccco2)nc1SCc1ccccn1 | 2.1* | 1 | 2% | 4 | x | 0
CC(C)c1nc2oc3c(NCc4ccccn4)ncnc3c2c2c1COC(C)(C)C2 | 3* | 1 | 20% | 12 | + | 14
COc1ccc(NC(=O)c2ccco2)cc1NC(=O)c1ccc(C)cc1 | 1.1 | 1 | 9% | 0 | i | 27*
c1cc(Nc2ncnc3sccc23)cc(-c2nnc3n2CCCCC3)c1 | 1 | 0.98 | 8% | 2 | i | 16
